High-throughput results from PubChem BioAssay.
tim23-1 inh = growth inhibitors of tim23-1 mutant yeast | AID 463212 | inhibition, % at 20 µM | S. cerevisiae tim23-1 growth, BacTiter-Glo luminescence, 24 h | hit rate 1.3% among 330,000;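 active means growth inhibition of the mutant yeast at or above 50%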;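 further: temperature-sensitive mutant grown at 25 °C; plate controls were DMSO-treated mutant yeast for no effect and medium wells lacking yeast for full effect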
tim10-1 inh = inhibits growth of tim10-1 mutant yeast. hit rate 2.2% among 330,000. inhibition, % at 20 µM. S. cerevisiae tim10-1 ts strain growth, BacTiter-Glo, 24 h;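 active means inhibition of at least 40%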;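 further: mutant grown at 25 °C; 0% = DMSO wells with yeast and 100% = wells holding no yeast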
SKKanGAS inh = SKKanGAS growth inhibition; S. pyogenes SKKanGAS, kanamycin growth, BacTiter-Glo, 6 h; hit rate 1.3% among 300,000; AID 1662; inhibition, % at 7.5 µM;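 active means mean replicate score, as percent of positive control median, at least 50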;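 further: strain carries kanamycin resistance gene driven by streptokinase promoter and grows in 40 µg/ml kanamycin; loss of luminescence reflects streptokinase promoter inhibition or plain growth inhibition; 0% = median of DMSO wells and 100% = positive control at its reference dose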
TIM10 inh = TIM10 yeast growth inhibition; hit rate 1.4% among 330,000; inhibition, % at 10 µM; S. cerevisiae TIM10 strain growth, BacTiter-Glo luminescence, 24 h;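 active means inhibition of 40% or more at the single tested concentration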;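 further: wild-type TIM10 isogenic control strain grown at permissive 25 °C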
NALP1 inh = blocks the NALP1 inflammasome reconstituted in yeast; inhibition, % at 10 µM; hit rate 0.61% among 280,000; AID 2071; S. cerevisiae NALP1/ASC/caspase-1 growth, X-gal OD620, 72 h; in the data active means inhibition mostly above about 24%, no sharp cut-off; inactive means mostly below about 32%
NLRP3 yeast inh = NALP3 inhibition in yeast; Yeast reconstituted NLRP3/ASC/caspase-1, beta-gal luminescence, 24 h; inhibition, % at 10 µM; AID 2825; hit rate 0.39% among 330,000;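 active means inhibition of 50% or more; inactive means inhibition below 50%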;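 further: plate controls were induced DMSO wells for no effect and uninduced yeast grown without galactose for full effect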
Active calls of the source: *. Compounds with a hit are over-represented: about 4.9% of the library has one in this group of screens.

COc1cc(OC)c(OC)cc1/C=C/C(=O)c1ccc(NS(=O)(=O)c2ccc(C)cc2)cc1 was read as tim23-1 inh 18, tim10-1 inh 22, SKKanGAS inh 37, TIM10 inh 5, NALP1 inh 28 and NLRP3 yeast inh 7.
O=C(Oc1cccc2cccnc12)c1ccc(N2C(=O)C3C4CCC(C4)C3C2=O)cc1 (stereo unspecified) was read as tim23-1 inh 2, tim10-1 inh 11, SKKanGAS inh 3, TIM10 inh 2, NALP1 inh 59* and NLRP3 yeast inh -5.
For CCc1ccc(S(=O)(=O)Nc2cc3c(cc2C)n(C)c(=O)n3C)cc1 the results were tim23-1 inh 8, tim10-1 inh 15, SKKanGAS inh -4, TIM10 inh 1, NALP1 inh 27 and NLRP3 yeast inh 13.
`O=C(c1nc2ccc(Cl)cn2c1CN1CCC(CO)CC1)N1CCc2ccccc2C1` gave tim23-1 inh 2, tim10-1 inh 2, SKKanGAS inh 52*, TIM10 inh 11, NALP1 inh 11 and NLRP3 yeast inh 8.
Cc1ccc(CSCC(=O)NN=C2CCN(C)CC2)cc1 was read as tim23-1 inh 13, tim10-1 inh 3, SKKanGAS inh 4, TIM10 inh 9, NALP1 inh 24 and NLRP3 yeast inh 18.
Cn1cccc1CC(=O)NNC(=S)NC(=O)c1ccc(F)cc1 was read as tim23-1 inh -33, tim10-1 inh 10, SKKanGAS inh 65*, TIM10 inh -9, NALP1 inh 4 and NLRP3 yeast inh 6.
`Cc1ccc(S(=O)(=O)Nc2cccc3c2O[C@H](CN(C)Cc2ccccc2)[C@@H](C)CN([C@H](C)CO)C3=O)cc1` gave tim23-1 inh 7, tim10-1 inh 5, TIM10 inh 6 and NLRP3 yeast inh 24.
Cc1ccc2[nH]c(C(=O)N/N=C/c3ccccc3O)c(C)c2c1 was read as tim23-1 inh 2, tim10-1 inh -15, SKKanGAS inh 101*, TIM10 inh 7, NALP1 inh -3 and NLRP3 yeast inh 15.
`CN(CC(=O)Nc1ccc(N2CCOCC2)cc1)C(=O)CCc1ccccc1Cl` gave tim23-1 inh 12, tim10-1 inh 9, SKKanGAS inh -15, TIM10 inh -3 and NLRP3 yeast inh 18.
COc1ccc(CNC(=O)CSc2nc3ccccc3n2C(C)=O)cc1 was read as tim23-1 inh 18, tim10-1 inh 13, SKKanGAS inh -7, TIM10 inh 1, NALP1 inh 6 and NLRP3 yeast inh 15.
Screening CCCCCCCCCCC(=O)NNC(=O)c1c(O)c2ccccc2n(CC)c1=O returned tim23-1 inh -17, tim10-1 inh -12, SKKanGAS inh 101*, TIM10 inh 7, NALP1 inh -1 and NLRP3 yeast inh 14.
For CC(=O)c1ccc(OCCCC(=O)NNC(=O)c2ccccn2)cc1 the results were tim23-1 inh 1, tim10-1 inh 8, TIM10 inh -4 and NLRP3 yeast inh 14.
Screening COc1ccc(/C=C/C(=O)c2c(C)nc3ccccn23)cc1 returned tim23-1 inh 22, tim10-1 inh 23, SKKanGAS inh 51*, TIM10 inh 17, NALP1 inh 17 and NLRP3 yeast inh -2.
Screening CC(=O)c1cccc(NC(=O)COC(=O)c2ccccc2C)c1 returned tim23-1 inh 29, tim10-1 inh 14, SKKanGAS inh 0, TIM10 inh 11, NALP1 inh 13 and NLRP3 yeast inh 1.
For CC(C)(C)OC(=O)N1CCC(c2c(C(=O)NCC3CCN(C4CCCC4)C3)cnn2-c2ccc(F)cc2)CC1 (stereo unspecified) the results were tim23-1 inh -1, tim10-1 inh -4, SKKanGAS inh 9, TIM10 inh 5, NALP1 inh 10 and NLRP3 yeast inh -1.
Screening C=CS(=O)(=O)c1ccc(Oc2ccc(S(=O)(=O)C=C)cc2)cc1 returned tim23-1 inh 41, tim10-1 inh 35, SKKanGAS inh 1, TIM10 inh 22, NALP1 inh 75* and NLRP3 yeast inh 39.
For CCCCN(Cc1cc2cc(OC)ccc2[nH]c1=O)S(=O)(=O)c1ccc(C)cc1 the results were tim23-1 inh 24, tim10-1 inh 26, SKKanGAS inh 1, TIM10 inh 9, NALP1 inh 26 and NLRP3 yeast inh 18.
`COc1ccc(/C=C/c2ccc3cccc(O)c3n2)cc1Br` gave tim23-1 inh -5, tim10-1 inh 18, SKKanGAS inh 93*, TIM10 inh 10, NALP1 inh -22 and NLRP3 yeast inh -6.
